This passage reports growth results from PubChem BioAssay (NCI).

Several values for one entry are separate records, joined by “and”; a condition that tells them apart may be missing. Equal values may be shown once. The panel holds about 83,000 compounds, 20% with a hit somewhere; the sample as a whole holds those more often.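 Testing used 96-well plates and a 48-hour single-concentration exposure. Example: -40 means 40% of the starting cells died.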 Values without a mark were called inactive. Activity calls are given as the source filed them. The calls were made as follows: active = growth percent below 10; inactive = the rest.

One assay deals with HL-60(TB) leukemia. The assay can be described thus: NCI-60 one-dose screen, 48 h (100 = growth as untreated, 0 = no growth, -100 = all killed). To be noted: 2.5 µM.
For the compound `CC(=O)O[C@H]1C(=O)[C@@]2(C)[C@H]([C@H](OC(=O)c3ccccc3)[C@]3(O)C[C@H](OC(=O)[C@H](O)[C@@H](NC(=O)c4ccccc4)c4ccccc4)C(C)=C1C3(C)C)[C@]1(OC(C)=O)CO[C@@H]1C[C@@H]2O`, the growth was -43.6% (active).

Take `COc1cc(NS(C)(=O)=O)ccc1Nc1c2ccccc2nc2ccccc12`: the growth is -0.933% (active). In the case of `COc1cccc2c1C(=O)c1c(O)c3c(c(O)c1C2=O)C[C@@](O)(C(=O)CO)C[C@@H]3OC1CC(N)C(O)C(C)O1` (some centres undefined), the growth was 81.9%. Regarding `CN(Cc1cnc2nc(N)nc(N)c2n1)c1ccc(C(=O)N[C@@H](CCC(=O)O)C(=O)O)cc1`, the growth was 27%.

Still in this assay, the particulars now being: 10 µM.
With `CC(=O)/C=C/c1ccc(N(C)Cc2ccc(C(C)(C)C)cc2)cc1`, the growth is 53.9%. With `COc1ccc(C(=O)/C=C/c2ccc(OCc3ccc(Cl)cc3)cc2)cc1OC`, the growth was 81.2%.

Take `S=P(N1CC1)(N1CC1)N1CC1`: the growth is 99.5% and 32.7%. In the case of `CCN(Cc1ccccc1)c1ccc(/C=C2\COc3ccccc3C2=O)cc1`, the growth is 78.3%. Turning to `CC/C(=C(\c1ccccc1)c1ccc(OCCN(C)C)cc1)c1ccccc1`, the growth was 39.6%. With `CC(=O)O[C@H]1C(=O)[C@@]2(C)[C@H]([C@H](OC(=O)c3ccccc3)[C@]3(O)C[C@H](OC(=O)[C@H](O)[C@@H](NC(=O)c4ccccc4)c4ccccc4)C(C)=C1C3(C)C)[C@]1(OC(C)=O)CO[C@@H]1C[C@@H]2O`, the growth was -12.3% (active) and -35.8% (active). `CC(C)(C)c1cc(NC(=O)Cc2ccc(-c3cnc4cc(-c5cnn(CCN6CCOCC6)c5)ccc4n3)cc2)no1`: the growth was 4.17% (active). On the same count and under the same terms, next, `Cc1[nH]c(-c2nc3ccccc3[nH]2)c(C)c1C(=O)NC(C)C1CCCCC1` (centres undefined): 98.3%; `COc1cc(NS(C)(=O)=O)ccc1Nc1c2ccccc2nc2ccccc12`: -43.9% (active) and -9.61% (active) and -4.58% (active); `O=C(/C=C/c1cccc(Oc2ccc(Cl)cc2)c1)c1ccccc1`: 73.9%. Take `COc1cccc2c1C(=O)c1c(O)c3c(c(O)c1C2=O)C[C@@](O)(C(=O)CO)C[C@@H]3OC1CC(N)C(O)C(C)O1` (some centres undefined): the growth was -21.8% (active). In the case of `CCc1ccccc1-n1c(N)c(C#N)c(-c2ccc(OC)c(OC)c2)c(C#N)c1=O`, the growth is 113%. For `CC#C[C@]1(O)CC[C@H]2[C@@H]3CCC4=CC(=O)CCC4=C3[C@@H](c3ccc4c(c3)OCO4)C[C@@]21C`, the growth was 67.5%. On the same count and under the same terms, next, `O=c1[nH]cc(F)c(=O)[nH]1`: 59.7%. On the same count and under the same terms, next, `CNC(=O)c1cc(Oc2ccc(CC(=O)Nc3cc(C(C)(C)C)nn3C)cc2)ccn1`: 77%; `CC(=O)/C=C/c1ccc(OCc2ccc(Cl)cc2)cc1`: 83.9%; `CC1(C)OB(c2ccc(Cn3cc(F)c(=O)[nH]c3=O)cc2)OC1(C)C`: 97.7%. For the compound `CCCCCCCCCCCCCCCc1ccc(Cl)c(O)c1Cl` (tested in a mixture with another compound), the growth was 118%. On the same count and under the same terms, next, `COc1ccc(Cl)cc1C(=O)NCCc1ccc(S(=O)(=O)NC(=O)NC2CCCCC2)cc1`: 121% and 103%; `O=C(O)c1c(Cl)c(Cl)c(Cl)c(Cl)c1-c1c2cc(I)c(=O)c(I)c-2oc2c(I)c(O)c(I)cc12`: 103% and 104% and 109%.

`CN(Cc1cnc2nc(N)nc(N)c2n1)c1ccc(C(=O)N[C@@H](CCC(=O)O)C(=O)O)cc1`: the growth was 24.1%. Turning to `COc1ccc(C(=O)/C=C/c2ccc(OCc3cccc(C(F)(F)F)c3)c(OC)c2)cc1OC`, the growth was 36.4%. Regarding `S=c1nc[nH]c2nc[nH]c12`, the growth is 13.8%. Consider `Cc1c2oc3c(C)ccc(C(=O)N[C@@H]4C(=O)N[C@H](C(C)C)C(=O)N5CCC[C@H]5C(=O)N(C)CC(=O)N(C)[C@@H](C(C)C)C(=O)O[C@H]4C)c3nc-2c(C(=O)N[C@@H]2C(=O)N[C@H](C(C)C)C(=O)N3CCC[C@H]3C(=O)N(C)CC(=O)N(C)[C@@H](C(C)C)C(=O)O[C@H]2C)c(N)c1=O`, for which the growth is -24.3% (active). With `O=C(O)c1sccc1O`, the growth was 62.6%.
